# Compounds with a hit are over-represented: about 2.9% of the library has one in this group of screens.
# cytoskel mod = modifiers of cytoskeleton assembly | inhibition, % at 2 µM | HUVEC TNFa F-actin phalloidin imaging, high content | 0.18% of 91,000 active | AID 836;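 active means inhibition above the batch mean plus 3 SD and confirmed as a hit by visual image inspection, cut at about 30% in these data, passing the limit was not always enough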
# ERa SRC1 inh = ER-alpha (human) coactivator binding inhibition | P03372 | TR-FRET ER-alpha LBD / SRC-1 peptide, estradiol-bound | inhibition, % at 25.6 µM | 1.7% of 86,000 active; in the data active means inhibition above about 50%
# Target sequence (P03372 whole entry, looked up, the tested form may be a part): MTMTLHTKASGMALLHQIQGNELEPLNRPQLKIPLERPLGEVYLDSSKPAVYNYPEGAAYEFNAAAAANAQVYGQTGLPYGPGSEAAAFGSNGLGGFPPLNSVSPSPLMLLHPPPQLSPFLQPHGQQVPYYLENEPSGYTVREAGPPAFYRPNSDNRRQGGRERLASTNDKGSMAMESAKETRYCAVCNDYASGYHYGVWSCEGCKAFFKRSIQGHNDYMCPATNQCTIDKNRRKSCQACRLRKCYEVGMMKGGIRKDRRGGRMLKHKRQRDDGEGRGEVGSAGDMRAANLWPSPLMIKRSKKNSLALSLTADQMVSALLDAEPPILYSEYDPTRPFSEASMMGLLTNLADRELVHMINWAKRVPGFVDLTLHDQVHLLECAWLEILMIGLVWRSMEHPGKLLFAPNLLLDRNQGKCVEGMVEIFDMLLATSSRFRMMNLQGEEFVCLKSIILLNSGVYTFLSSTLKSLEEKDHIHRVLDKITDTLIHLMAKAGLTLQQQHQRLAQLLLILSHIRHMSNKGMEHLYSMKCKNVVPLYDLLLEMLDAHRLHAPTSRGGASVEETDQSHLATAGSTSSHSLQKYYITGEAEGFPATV
# Candida biofilm = kills Candida albicans biofilms; C. albicans biofilm + clotrimazole, Alamar Blue; inhibition, % at 6 µM; 0.14% of 85,000 active;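 active means inhibition above 20%; inactive means inhibition below 20%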;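 further: preformed 24 hr biofilms exposed to compound for 48 hr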
# ERb SRC1 inh = blocks coactivator binding to human estrogen receptor beta; Q92731; TR-FRET ER-beta LBD / SRC1-Cy5 peptide binding; receptor agonist-loaded with 1 µM estradiol; inhibition, % at 25.6 µM; 1.3% of 86,000 active; AID 633;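 active means compounds whose percent inhibition of the receptor-coactivator binding signal exceeds about 50% in the single-dose screen, limit read from the data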
# ERa SRC1 pot = enhances coactivator binding to human estrogen receptor alpha; P03372; TR-FRET ERalpha-LBD/SRC-Cy5 coactivator binding, 2 h; 100 = basal binding, no effect; coactivator binding (% of control), % at 25.6 µM; 1.3% of 86,000 active; AID 639; in the data active means activity above about 200%;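 further: binding measured in presence of low estradiol as agonist stimulus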
# E-sel TNF inh = blocks E-selectin expression induced by TNF alpha | inhibition, % at 2 µM | 0.71% of 120,000 active | HUVEC TNFa-induced E-selectin immunofluorescence, high content;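 active means inhibition above the batch mean plus 3 SD, and confirmed as a hit on visual image review, cut at about 43% in these data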
# A number is an active result; n = inactive; x = not tested or not shown; [ ] = dose if it differs, or a comment.
SMILES,cytoskel mod,ERa SRC1 inh,Candida biofilm,ERb SRC1 inh,ERa SRC1 pot,E-sel TNF inh
COc1ccc2c(Cl)c(C(=O)N/N=C/c3c(C)[nH]c4ccccc34)sc2c1,x,x,x,x,x,n
Cc1cccc2cc(C#N)c(NCCNS(=O)(=O)c3ccc4c(c3)OCCO4)nc12,n,n,n,n,n,n
Cc1ccccc1OCc1nnc(SCC(=O)NCc2ccco2)n1C,x,x,x,x,x,n
CCS(=O)(=O)N1CCCC(C(=O)NCc2cccc(OC)c2)C1 (stereo not given),n,n,n,n,n,53
CCc1nnc(NC(=O)CSc2nnc(COc3ccccc3)n2Cc2ccccc2)s1,n,n,n,n,n,n
O=C(COc1ccccc1)N1CCN=C1SCc1ccccc1,x,x,x,x,x,n
O=C(CCNC(=O)c1ccccc1Cl)Nc1ccc(Cl)c(C(F)(F)F)c1,x,x,x,x,x,n
O=C(NCc1cccnc1)C1CCN(S(=O)(=O)c2cccnc2)CC1,n,n,n,n,n,n
Cc1ccc2c(c1)nc(-n1nc(C)cc1C)c1nnnn12,x,x,x,x,x,n
CN1CCc2c(sc3c2C(=O)NC(/C=C/c2ccco2)N3)C1 (stereo not given),n,n,n,54[fluorescence artefact?],n,n
COc1ccc(Br)cc1C(=O)O,x,n,n,n,n,97
CSc1nc2ccc(NC(=O)c3cc4ccccc4o3)cc2s1,x,x,x,x,x,n
Cc1sc2ncnc(SCC(=O)c3ccc(Cl)s3)c2c1C,n,n,n,n,243,n
Cn1cnnc1SCC(=O)Nc1ccc2nc(SCc3ccccc3)sc2c1,n,n,n,n,366.2[fluorescence artefact?],n
COc1ccc(-c2nn3c(-c4ccncc4)nnc3s2)cc1OC,n,n,n,n,n,n
Cn1c(-n2c(CCCN3C(=O)c4ccccc4C3=O)nc3ccccc3c2=O)nc2ccccc21,n,n,n,n,n,n
CN(Cc1ccccc1)C(=O)CC(c1ccccc1)c1cc(Cl)ccc1O (stereo not given),n,x,x,x,x,n
O=C(CSc1nnc(-c2cccs2)n1-c1ccccc1)N1CCc2ccccc21,n,n,n,n,925[fluorescence artefact?],n
Fc1ccc(N2Cc3ccsc3C=N2)cc1,x,x,x,x,x,n
CCOC(=O)N1CCN(C(=O)c2ccc3c(=O)n(CCc4ccccc4)c(=S)[nH]c3c2)CC1,n,n,n,n,n,n
Cc1cccc(N2CCN(c3nc4ccccc4n4cnnc34)CC2)c1C,n,54,n,n,n,x
Clc1ccc(-c2nnc3sc(-c4ccc(Br)o4)nn23)cc1,n,56[fluorescence artefact?],n,56[fluorescence artefact?],n,n
Cc1cc(=O)oc2cc(NC(=O)c3cc([N+](=O)[O-])ccc3N3CCOCC3)ccc12,x,x,x,x,x,n
Cc1ccc(S(=O)(=O)c2cc3c(=O)n4ccccc4nc3n(Cc3ccco3)c2=N)cc1C,n,75[fluorescence artefact?],n,50[fluorescence artefact?],n,n
N=c1c(C(=O)NCc2ccc(F)cc2)cc2c(=O)n3ccccc3nc2n1Cc1cccnc1,n,71,n,n,n,n
SMILES,cytoskel mod,ERa SRC1 inh,Candida biofilm,ERb SRC1 inh,ERa SRC1 pot,E-sel TNF inh
CN(C)c1ccc(-c2nn3c(-c4ccc(Cl)cc4Cl)nnc3s2)cc1,x,85.3[fluorescence artefact?],n,64.3[fluorescence artefact?],n,n
CCN1C(=O)/C(=C2/Sc3ccc(OC)cc3N2C)SC1=Nc1cccc(O)c1,n,66,n,64,n,n
Cn1c(CC(=O)Nc2ccc(Cl)c(Cl)c2)nnc1SCC(=O)N1CCN(c2ccccc2)CC1,n,72[fluorescence artefact?],n,n,n,n
COc1cccc2cc(C(=O)Nc3cccnc3N3CCOCC3)c(=O)oc12,n,n,n,n,289.3,n
CC(C)C(=O)Nc1ccc(N2CCCC2)cc1,n,n,n,n,n,n
Cc1ccc(S(=O)(=O)Cc2ccc(C(=O)NCc3ccc4c(c3)OCO4)o2)cc1,x,50.9,n,n,n,n
C=CCn1c(SCC(=O)Nc2cccc(OC)c2)nnc1-c1cccnc1,n,n,n,n,226,x
Cc1ccc(NCN2C(=O)C3C4C=CC(C4)C3C2=O)cc1 (stereo not given),n,n,n,n,n,n
Cc1nnc(SCC(=O)N(C)c2ccccc2)n1Cc1ccccc1,x,x,x,x,x,89
COc1cccc2cc(C(=O)Nc3cccc(C)n3)c(=O)oc12,x,n,n,n,253.2,x
Oc1[nH]c2ccccc2c1C1=NCCCC1,n,82[fluorescence artefact?],n,92[fluorescence artefact?],n,n
CCN(CC(=O)Nc1c(F)cccc1F)C(=O)COc1ccc2c(C)cc(=O)oc2c1,x,x,x,x,x,n
CCOC(=O)CSc1nn(C)c(=S)s1,n,65,n,n,n,x
O=C(O)C1CCCN1S(=O)(=O)c1ccc(Br)s1 (stereo not given) (tested in a mixture with another compound),n,n,n,n,n,89.5
CCOC(=O)c1c(C)oc2c1c(C(c1cccnc1)N1CCCCC1)c(O)c1ccccc12 (stereo not given),n,68,n,67,n,n
